Test results: PubChem BioAssay
The source made the active and inactive calls.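 Rule for the calls, unless noted: active = inhibition of the reporter signal at or above 50%; inactive = inhibition below 50%.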

Experiments:
[1] = inhibitors of TNFa-induced NFkB p65 translocation, primary screen, imaging, HUVEC, MLSMR starter and 10KST1 sets (AID 438;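 active = inhibition above 20% together with a positive visual image hit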;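 note: compound added about 3h40 before a 20 min TNFalpha stimulation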;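 for inhibition: signal is the nuclear over cytoplasmic p65 intensity ratio per well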); conditions: HUVEC TNFa-induced p65 nuclear translocation; cell count: measured here: nuclei count (cytotoxicity indicator), at 2.08 µM; inhibition: at 2 µM, stronger effect = higher value, 0% TNFa-plus-vehicle, 100% no-TNFa wells
[2] = inhibitors of mutant huntingtin aggregation, primary screen, imaging, exon1htt(103Q)mCFP cells, high-content imaging (AID 483;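 active = visual image review flags a hit and inhibition of aggregation exceeds 20%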;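 note: compound exposure lasted 3 days before fixation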;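 for nuclei count: percent of the per-plate median nuclei count of sample wells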); conditions: exon1htt(103Q)mCFP cell line, aggregate imaging, at 2 µM; inhibition of aggregation: stronger effect = higher value; nuclei count: measured here: cell count, toxicity
[3] = inhibitors of E-selectin induction by TNFa, primary screen, imaging, HUVEC, immunofluorescence, MLSMR starter and 10KST1 sets (AID 487;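 active = visually confirmed hit in the image check and inhibition above 20%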;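 for inhibition: signal is fraction of cell area covered by stained E-selectin grains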;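 for nuclei count: 100% = median nuclei count of all wells on the same plate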); conditions: HUVEC TNFalpha-induced E-selectin immunofluorescence imaging, at 2 µM; inhibition: stronger effect = higher value; nuclei count: measured here: cell number, toxicity
[4] = molecular target: Voltage-gated potassium channel subunit beta-2 (Rattus norvegicus) (UniProt P62483); assay: KvBeta enzyme negative modulators, primary screen, biochemical, NADPH fluorescence (AID 622;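 active = fluorescence slope higher than the sample average by over 3 SD, cut at about -0.22 in these data, passing the limit was not always enough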;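 note: slope of raw intensity against log time taken from 70 to 1610 s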); conditions: recombinant KvBeta, 4-cyanobenzaldehyde reduction, at 10 µM, stronger effect = higher value
[5] = molecular target: Voltage-gated potassium channel subunit beta-2 (Rattus norvegicus) (UniProt P62483); assay: KvBeta positive modulators, primary screen, biochemical, NADPH fluorescence (AID 623;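 active = NADPH fluorescence slope more negative than the mean of all samples by about 3 SD, 99.7% confidence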;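 note: fluorescence intensity change per second fitted from 20 to 320 s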); conditions: Recombinant KvBeta, NADPH fluorescence decrease slope, 10 min; at 10 µM; stronger effect = lower value
[6] = molecular target: Alpha-2C adrenergic receptor (Homo sapiens) (UniProt P18825); assay: modulators of alpha2C/GIRK thallium flux, primary screen, cell-based, HEK293 alpha2C/GIRK1/2 (AID 624;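 active = fluorescence slope after compound addition differing from the mean of all screened samples at 99.7% confidence, in either direction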;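 note: slope of fluorescence ratio to pre-addition baseline per second over 15 to 24 s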); conditions: thallium flux BTC fluorescence, at 10 µM, actives lie on both sides
[7] = inhibitors of Sendai virus-induced IRF3 signaling, primary screen, TLR/RLR signaling modifier project, cell-based, Sendai virus stimulus, luciferase, 10K MLSCN set (AID 602276;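 active = inhibition at or above 50% at 10 µM; inactive = inhibition below 50%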;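 note: firefly luciferase from ISG56 promoter only with Renilla not read in this screen; 0% = Sendai virus plus DMSO and 100% = medium plus DMSO without virus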); conditions: HEK293 RL24 IRF3 luciferase reporter, at 10 µM, stronger effect = higher value
[8] = inhibitors of poly I:C-induced TLR3 signaling, primary screen, cell-based, poly I:C stimulus, luciferase, 10K MLSCN set (AID 602277); conditions: HEK293-TLR3 RL24 IRF3 luciferase reporter, at 10 µM, stronger effect = higher value

Sequence of Voltage-gated potassium channel subunit beta-2 (Rattus norvegicus) (P62483 whole entry, looked up): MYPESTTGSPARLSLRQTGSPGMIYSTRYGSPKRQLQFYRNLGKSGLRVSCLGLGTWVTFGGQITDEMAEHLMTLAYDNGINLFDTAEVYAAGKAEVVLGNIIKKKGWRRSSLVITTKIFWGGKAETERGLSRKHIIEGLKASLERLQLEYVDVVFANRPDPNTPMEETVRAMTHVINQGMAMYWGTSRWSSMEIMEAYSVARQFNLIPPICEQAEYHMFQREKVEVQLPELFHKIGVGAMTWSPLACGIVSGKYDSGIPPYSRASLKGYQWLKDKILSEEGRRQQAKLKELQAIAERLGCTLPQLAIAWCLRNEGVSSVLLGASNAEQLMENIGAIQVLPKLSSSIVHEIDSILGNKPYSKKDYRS
Sequence of Alpha-2C adrenergic receptor (Homo sapiens) (P18825 whole entry, looked up): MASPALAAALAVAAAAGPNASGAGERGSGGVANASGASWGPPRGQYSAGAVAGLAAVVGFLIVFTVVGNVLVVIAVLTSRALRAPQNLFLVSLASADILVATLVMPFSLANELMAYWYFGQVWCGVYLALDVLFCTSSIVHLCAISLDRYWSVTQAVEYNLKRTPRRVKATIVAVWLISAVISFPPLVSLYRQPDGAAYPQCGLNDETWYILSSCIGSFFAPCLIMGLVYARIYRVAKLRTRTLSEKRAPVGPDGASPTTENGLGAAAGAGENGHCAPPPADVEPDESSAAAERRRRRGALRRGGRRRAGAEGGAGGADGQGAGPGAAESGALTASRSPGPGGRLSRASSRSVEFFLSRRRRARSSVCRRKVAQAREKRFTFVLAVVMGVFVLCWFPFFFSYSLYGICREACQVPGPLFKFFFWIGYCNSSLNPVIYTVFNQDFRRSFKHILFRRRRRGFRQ

SMILES	cell count [1]	inhibition [1]	inhibition of aggregation [2]	nuclei count [2] [%]	inhibition [3]	nuclei count [3] [%]	fluorescence slope [4]	NADPH fluorescence slope [5]	slope [6]	inhibition [7]	inhibition [8]
COc1cccc(-c2nc(CS(=O)(=O)CC(=O)Nc3cc(C)ccc3C)c(C)o2)c1	718	-4.6% (inactive)	-2.5% (inactive)	59.5	-21.2% (inactive)	104	-0.517 (inactive)	-4.8e-05 (inactive)	0.00688 (inactive)	5.73% (inactive)	27.7% (inactive)
CCOC(=O)c1cnc2c(OC)cccc2c1N1CCN(c2ccc(OC)cc2)CC1	158	-4.9% (inactive)	16.9% (inactive)	72.9	2.9% (inactive)	80.4	-0.577 (inactive)	-4.5e-05 (inactive)	0.00543 (inactive)	19.3% (inactive)	24.8% (inactive)
CNS(=O)(=O)c1cccc(C(=O)OCC(=O)c2cc(C)n(-c3ccc4c(c3)OCO4)c2C)c1	406	2.5% (inactive)	-7.6% (inactive)	97.3		156	-0.436 (inactive)	-4.7e-05 (inactive)	0.0143 (active)	-1.89% (inactive)	10.6% (inactive)
CCc1ccc(NC(=O)c2cccnc2)cc1	337	-3.8% (inactive)	23.7% (inactive)	88	-14.1% (inactive)	110	-0.429 (inactive)	-2.2e-05 (inactive)	0.00479 (inactive)	-27% (inactive)	-80.3% (inactive)
Cc1cccc(NS(=O)(=O)c2cc(C(=O)OCC(=O)Nc3cc(C)on3)ccc2C)c1	427	7.9% (inactive)	3.7% (inactive)	99.6		125	-0.498 (inactive)	-3.2e-05 (inactive)	0.00536 (inactive)	25.1% (inactive)	2.98% (inactive)
O=C(O)CCCC(=O)Nc1nc(-c2ccc(F)cc2)cs1	392	-1.3% (inactive)	-6.1% (inactive)	94.3	-90.5% (inactive)	141	-0.327 (inactive)	-1.1e-05 (inactive)	0.00291 (inactive)	6.78% (inactive)	14.9% (inactive)
Nn1c(SCC(=O)Nc2ccc3c(c2)OCO3)nnc1C1CC1	363	4.8% (inactive)	0.8% (inactive)	100	-16% (inactive)	111	-0.574 (inactive)	-5.7e-05 (inactive)	0.00672 (inactive)	4.52% (inactive)	17.1% (inactive)
COC(=O)C1=C(C)C(c2cccs2)NC(=O)N1C (stereo not given)	464	4.4% (inactive)	-0.4% (inactive)	102		137	-0.618 (inactive)	-2.3e-05 (inactive)	0.0046 (inactive)	15.4% (inactive)	17.5% (inactive)
